The list is not random: actives were taken first. Their share in the collection is about 5.7%.
AHR act: activators of human aryl hydrocarbon receptor; hit rate 2.5% among 320,000; P35869; AID 2796; activation, % at 5 µM; AHR-responsive luciferase reporter cells, luminescence; in the data active means activation above about 47%;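 further: 0% = vehicle wells and 100% = reference agonist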
Target sequence (P35869 whole entry, looked up): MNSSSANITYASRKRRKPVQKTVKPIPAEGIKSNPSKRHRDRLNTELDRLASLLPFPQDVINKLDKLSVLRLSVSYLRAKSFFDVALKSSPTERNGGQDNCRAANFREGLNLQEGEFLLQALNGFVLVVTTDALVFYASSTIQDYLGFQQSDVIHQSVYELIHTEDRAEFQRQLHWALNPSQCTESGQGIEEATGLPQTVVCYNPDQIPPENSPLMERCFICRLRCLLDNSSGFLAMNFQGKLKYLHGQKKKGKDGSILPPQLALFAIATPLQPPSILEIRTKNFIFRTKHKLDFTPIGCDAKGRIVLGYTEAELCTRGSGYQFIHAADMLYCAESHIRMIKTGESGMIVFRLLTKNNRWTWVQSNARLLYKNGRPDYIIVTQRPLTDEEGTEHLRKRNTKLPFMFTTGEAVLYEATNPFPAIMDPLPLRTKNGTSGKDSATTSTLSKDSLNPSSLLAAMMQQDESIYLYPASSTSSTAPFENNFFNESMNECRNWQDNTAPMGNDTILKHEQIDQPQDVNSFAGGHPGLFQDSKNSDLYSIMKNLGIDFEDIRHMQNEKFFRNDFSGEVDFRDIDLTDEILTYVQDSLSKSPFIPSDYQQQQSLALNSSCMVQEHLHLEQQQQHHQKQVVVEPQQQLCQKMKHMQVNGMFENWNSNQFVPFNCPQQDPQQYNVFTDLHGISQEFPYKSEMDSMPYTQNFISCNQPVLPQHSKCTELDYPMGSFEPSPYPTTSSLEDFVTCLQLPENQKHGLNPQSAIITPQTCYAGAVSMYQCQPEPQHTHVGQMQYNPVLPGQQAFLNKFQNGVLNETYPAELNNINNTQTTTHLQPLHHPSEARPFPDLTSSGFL
ssDAF-12 act: activates DAF-12 receptor from parasite S. stercoralis; HEK293 ssDAF-12/GRIP1 lit1-tk-luc reporter, luminescence; % of 3 µM dafachronic acid response; activation, % at 6.8 µM; hit rate 1% among 370,000; AID 652126;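 active means activation above the mean over all tested compounds plus 3 SD, cut at about 0.9% in these data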;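 further: 0% = DMSO-only wells and 100% = 3 µM delta7-dafachronic acid wells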
DAX1 inh-1: inhibitors of DAX1 repression of SF-1 activated StAR promoter | HEK293T StAR-luciferase reporter, SF-1/DAX-1 repression relief | inhibition, % at 6.8 µM | hit rate 1.1% among 370,000;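 active means inhibition above the mean over all tested compounds plus 3 SD, cut at about 3.6% in these data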;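 further: 0% = DAX-1 cells with DMSO and 100% = cells lacking DAX-1 with DMSO; higher inhibition means more luminescence from relief of DAX-1 repression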
hgDAF-12 ag: activates the H. glycines DAF-12 receptor ligand-binding domain | HEK293 GAL4-hgDAF12 UAS-luciferase reporter, agonist luminescence; normalized to butyrate control | activation, % at 6.8 µM | hit rate 1.8% among 370,000 | AID 687014;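 active means activation above a cutoff set at the mean of all screened compounds plus 3 SD, cut at about 10% in these data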;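 further: 0% = DMSO wells and 100% = sodium butyrate wells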
hcDAF-12 act: H. contortus DAF-12 activation, primary screen; activation, % at 6.8 µM; AID 652067; hit rate 1.4% among 370,000; HEK293 hcDAF-12 lit1-tk-luc reporter, luminescence; 0% DMSO, 100% Δ7-dafachronic acid;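 active means activation above the mean of all tested compounds plus 3 SD, cut at about 5.5% in these data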;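 further: 100% = response to 3 µM Δ7-dafachronic acid high control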
DAX1 inh-2: inhibitors of human orphan nuclear receptor DAX1 (NR0B1); P51843; HEK293 Gal4-DAX1 luciferase reporter, luminescence; inhibition, % at 6.75 µM; hit rate 0.99% among 340,000; AID 504766;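 active means inhibition above the mean over all tested compounds plus 3 SD, cut at about 4.2% in these data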;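 further: 0% = DAX1-transfected cells with DMSO and 100% = empty-vector control cells with DMSO; inhibition shows as a rise in luminescence from relieved DAX1 repression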
* marks the source's active call; other numbers are inactive results; . = no result shown.

SMILES	AHR act	ssDAF-12 act	DAX1 inh-1	hgDAF-12 ag	hcDAF-12 act	DAX1 inh-2
Cc1cc(Oc2nc3c(C)cccn3c(=O)c2/C=C(\C#N)S(=O)(=O)c2ccccc2)ccc1Cl	1	1	1	4	6.2*	0
C[C@H](NC(=O)c1ccc(Cl)c(S(=O)(=O)N2CCOCC2)c1)c1nc2ccccc2[nH]1	8	-1	-1	3	1	0
COc1ccc2nc(C)cc(SCC(=O)OC(C)C)c2c1	-1	-2	0	3	-1	1
O=C(NCc1cccs1)c1ccc(CS(=O)Cc2ccc(Cl)cc2)o1 (configuration not stated)	.	-2	-1	3	-1	2
Cc1sc2nc(SCC(=O)NCc3cccs3)[nH]c(=O)c2c1C	21	-1	0	-2	-1	0
Cc1nc(C)c(-c2csc(Nc3cccnc3)n2)s1	94*	-1	-1	6	1	2
COc1cccc(CN2CCNC(=O)C2CC(=O)NCCCn2ccnc2)c1 (configuration not stated)	0	-1	1	0	0	0
CCN(CC)CCCN1C(=O)c2oc3ccccc3c(=O)c2C1c1cccs1 (configuration not stated)	0	.	.	.	.	.
CC(C)CC(=O)Nc1ccc(C(=O)COC(=O)C2CCC2)cc1	-1	-1	1	2	-2	1
COCCCNc1oc(/C=C/c2ccccc2)nc1C#N	9	0	3	12*	5	3
CCCOc1ccc(C(=O)N2CCC(Oc3cccnc3)CC2)cc1	.	-2	-1	-2	-1	.
Cc1nnc(NC(=O)c2cc3ccccc3o2)s1	14	0	1	7	4	2
Cc1cc(C)nc(SCC(=O)N2CCc3ccccc32)n1	73*	0	4.3*	4	0	1
CC(OC(=O)CCCN=C1NS(=O)(=O)c2ccccc21)C(=O)c1ccccc1 (configuration not stated)	59*	0	-3	1	-1	-3
O=C(COC(=O)C1CCN(c2ccc(C(F)(F)F)cn2)CC1)Nc1cc(F)ccc1F	1	-1	0	3	-1	0
COc1ccc(C(=O)NC2CCCCCCC2)cc1OC	4	-1	0	2	0	3
Cc1cccnc1Nc1nc(-c2ccccn2)cs1	-6	-1	-3	3	1	-5
O=C1c2ccccc2C(=O)C12OC2c1ccc(Cl)cc1Cl (configuration not stated)	3	1.5*	0	-1	5	1
CCCCn1nc(C(=O)NNC(=O)c2ccncc2)c2ccccc2c1=O	4	.	.	.	.	1
Cc1ccc(-c2cc3ccccc3nc2N2CCCC2)cc1	12	0	1	3	5	0
CC(=O)N1CCc2cc(NC(=O)c3ccc(C)cc3)ccc21	-13	-1	2	11*	2	-1
COC(=O)C(Cc1ccccc1)OS(N)(=O)=O (configuration not stated)	-2	-1	1	0	-1	1
Cc1ccc(NC(=O)CSc2nc3c([nH]c4ccccc43)c(=O)n2C)cc1	60*	0	0	-3	3	0
CCOc1ccc(NC(=O)c2ccc(Cn3nc(C)cc3C)o2)cc1	47*	-1	-1	-4	-2	0
N#C/C(=C\c1ccc(-c2ccccc2[N+](=O)[O-])o1)C(=O)Nc1nc(-c2cccs2)cs1	59*	-1	0	4	-1	0
SMILES	AHR act	ssDAF-12 act	DAX1 inh-1	hgDAF-12 ag	hcDAF-12 act	DAX1 inh-2
CC(C)(C)NC(=O)CSc1nnc(-c2ccccn2)n1-c1ccccc1	0	-1	0	-2	-2	4.4*
COc1ccc(-c2cc(C(=O)OCC(=O)N(C)C)c3ccccc3n2)cc1	7	-1	-2	1	-3	-2
CC(O)CNc1nc2ccccc2n1-c1ncnc2sc3c(c12)CCC3 (configuration not stated)	59*	-1	-1	0	-2	-2
Cc1ccccc1NC(=O)CSc1nc2ccccc2o1	-2	-1	0	11*	-1	0
CN(C)S(=O)(=O)c1ccc(C(=O)OCCc2ccccc2)cc1	0	-1	0	3	-2	1
CC(C)=CCOc1c2ccoc2c(OCC=C(C)C)c2oc(=O)ccc12	40	-1	0	1	0	-1
O=C(Cn1cnc2ccccc2c1=O)c1ccc(Br)cc1	7	-1	2	12*	1	0
Cc1ccncc1CNC(=O)c1ccccc1	.	-1	0	-1	0	1
O=C(Cn1cnc2c(nnn2Cc2ccc(F)cc2)c1=O)Nc1ccc2c(c1)OCCO2	0	-1	0	0	0	0
CCc1nccn1CCC(=O)N1CCc2c([nH]c3ccccc23)C1CC(C)C (configuration not stated)	28	0	0	2	5.6*	1
Cc1ccc(O)c(C(=O)CC(=O)c2ccc(Cl)cc2)c1	10	0	2	11*	5	2
COc1c2c(c(C)c3c1C(=O)OC3)O[C@@]1(C)CC[C@@]3(O)C(C)(C)OC(=O)CC[C@]3(C)[C@H]1C2	3	-1	0	-3	-1	0
COc1cc2cc(C(=O)Nc3ccccc3)c(N)nc2cc1OC	48*	-1	0	3	-1	0
Cc1cc([N+](=O)[O-])ccc1NC(=O)c1cncc(Br)c1	1	-2	1	0	0	0
Cc1ccccc1C1c2[nH]c3ccccc3c2C[C@H]2C(=O)N(C3CC3)CC(=O)N12 (some centres not stated)	10	0	0	-1	6.4*	-1
O=C(c1ccc(Cl)c(S(=O)(=O)N2CCCCC2)c1)N1CCCC(C(F)(F)F)C1 (configuration not stated)	2	-1	-3	2	-1	-1
COc1ccccc1C(=O)NCCC(=O)NC1CCCCC1C (configuration not stated)	1	-1	1	0	0	0
O=C(NCc1ccccn1)c1ccc(Cl)s1	-2	-1	0	-1	1	1
CNS(=O)(=O)c1cccc(C(=O)NCC2(N3CCOCC3)CCCCC2)c1	5	-1	1	-3	0	0
CCN1CCN(C(=O)C(C)Nc2ccc(OC)cc2OC)CC1 (configuration not stated)	-2	-1	0	-1	-1	-1
Cc1cc2nc(C3CCCCC3)c(Cc3cccc(F)c3)n2c(C)c1Br	.	1.7*	-1	2	2	.
CC(C)=CC(=O)Nc1nnc(-c2ccccc2C)s1	-3	-1	2	6	0	5.2*
Cc1onc(-c2ccccc2)c1C(=O)Nc1cccc(C#N)c1	-2	-2	-2	11*	2	2

Screens deposited in PubChem by The Scripps Research Institute Molecular Screening Center.
